From the antibiotic and cytotoxicity screens of Wong et al. (2023)
Hit rate of the full screen: of about 39,000 compounds, about 3,300 (8.5%) were called active. Only a selection was taken, and actives are over-represented in it overall.

Test system: HepG2
Assay: cytotoxicity call (relative viability < 0.9)
Details: 10 µM

How did the cytotoxicity call turn out when `Cc1ccc(S(=O)(=O)N(C)C[C@@H]2Oc3cc(C#Cc4ccccc4)ccc3S(=O)(=O)N([C@@H](C)CO)C[C@@H]2C)cc1` was run?
Its cytotoxicity call is “inactive”.

`OCc1ccccc1O` was tested. Which cytotoxicity call did it give?
The cytotoxicity call was “inactive”.

`CNC[C@H]1OCCCC[C@@H](C)Oc2ccc(NC(=O)Nc3cccc4ccccc34)cc2C(=O)N([C@H](C)CO)C[C@H]1C` was tested. Which cytotoxicity call did it give?
The cytotoxicity call was “inactive”.

For `C[C@H](CO)N1C[C@H](C)[C@@H](CN(C)Cc2cccc3c2OCCCO3)OCc2cnnn2CCCC1=O`, which cytotoxicity call is on record?
Its cytotoxicity call is “inactive”.

Which cytotoxicity call does the source give for `C[C@@H]1CN([C@@H](C)CO)C(=O)c2cc(C#CC3(O)CCCC3)cnc2O[C@@H]1CN(C)C(=O)Nc1ccc2c(c1)OCO2` here?
Its cytotoxicity call is “inactive”.

`COc1ccc(NC(=O)N2C[C@H](O)COC[C@@H]3O[C@@H](CC(=O)NCc4ccccc4OC)CC[C@H]32)cc1` was tested. Which cytotoxicity call did it give?
Its cytotoxicity call is “inactive”.

How did the cytotoxicity call turn out when `Cc1cccc(S(=O)(=O)N2C[C@H](O)COC[C@@H]3O[C@@H](CC(=O)NCc4ccncn4)CC[C@H]32)c1` was run?
Its cytotoxicity call is “inactive”.

With `C[C@H](CO)N1C[C@H](C)[C@@H](CN(C)Cc2ccc(Cl)c(Cl)c2)Oc2c(NC(=O)Nc3ccc(C(F)(F)F)cc3)cccc2C1=O` as the molecule, how does the cytotoxicity call read?
Its cytotoxicity call is “active”.

`Cc1noc(C)c1NC(=O)N(C)C[C@H]1Oc2ccc(NC(=O)Nc3ccc(C(F)(F)F)cc3)cc2C(=O)N([C@@H](C)CO)C[C@H]1C` was tested. Which cytotoxicity call did it give?
Its cytotoxicity call is “inactive”.

For `C[C@@H]1CN([C@H](C)CO)C(=O)c2cc(NS(=O)(=O)c3ccccc3)ccc2O[C@@H](C)CCCCO[C@H]1CN(C)Cc1ccc(C(F)(F)F)cc1`, which cytotoxicity call is on record?
Its cytotoxicity call is “active”.

With `C[C@H](CO)N1C[C@H](C)[C@H](CN(C)C(=O)Nc2ccc(F)cc2)Oc2ccc(NS(=O)(=O)c3cn(C)cn3)cc2C1=O` as the molecule, how does the cytotoxicity call read?
Its cytotoxicity call is “inactive”.

How did the cytotoxicity call turn out when `C[C@@H]1CCCCO[C@@H](CN(C)S(C)(=O)=O)[C@@H](C)CN([C@H](C)CO)C(=O)c2cc(NS(=O)(=O)c3ccc(F)cc3)ccc2O1` was run?
The cytotoxicity call was “inactive”.

How did the cytotoxicity call turn out when `COc1cccc(NC(=O)N(C)C[C@H]2Oc3ncc(Br)cc3C(=O)N([C@H](C)CO)C[C@H]2C)c1` was run?
Its cytotoxicity call is “inactive”.

Which cytotoxicity call does the source give for `C[C@H]1CN([C@@H](C)CO)C(=O)c2cccc(NC(=O)NC3CCCCC3)c2O[C@@H]1CN(C)Cc1ccc(Oc2ccccc2)cc1` here?
The cytotoxicity call was “inactive”.

Which cytotoxicity call does the source give for `COc1ccc(S(=O)(=O)Nc2ccc3c(c2)C(=O)N([C@H](C)CO)C[C@@H](C)[C@H](CN(C)C(=O)NC(C)C)O3)cc1` here?
The cytotoxicity call was “inactive”.

With `C[C@@H]1CCCCO[C@H](CN(C)C(=O)NC2CCCCC2)[C@@H](C)CN([C@H](C)CO)C(=O)c2cc(NC(=O)Cc3ccccc3)ccc2O1` as the molecule, how does the cytotoxicity call read?
Its cytotoxicity call is “inactive”.

`CCCCCc1ccccn1` was tested. Which cytotoxicity call did it give?
Its cytotoxicity call is “inactive”.

`C[C@H](CO)N1C[C@H](C)[C@H](CN(C)C(=O)Nc2cccc3ccccc23)Oc2ccc(NC(=O)Cn3cnnn3)cc2C1=O` was tested. Which cytotoxicity call did it give?
The cytotoxicity call was “inactive”.

For `CC(C)NC(=O)N(C)C[C@@H]1Oc2ncc(-c3ccc(C(=O)N(C)C)cc3)cc2C(=O)N([C@H](C)CO)C[C@@H]1C`, which cytotoxicity call is on record?
The cytotoxicity call was “inactive”.

For `Cc1ccc(S(=O)(=O)N(C)C[C@@H]2OCCCC[C@H](C)Oc3ccc(NS(=O)(=O)c4ccc(F)cc4)cc3C(=O)N([C@@H](C)CO)C[C@H]2C)cc1`, which cytotoxicity call is on record?
Its cytotoxicity call is “active”.

`COc1ccc(CN(C)C[C@@H]2OCCCC[C@H](C)Oc3ccc(NC(=O)Nc4cccc5ccccc45)cc3C(=O)N([C@H](C)CO)C[C@@H]2C)cc1` was tested. Which cytotoxicity call did it give?
The cytotoxicity call was “inactive”.

Which cytotoxicity call does the source give for `C[C@@H]1CN([C@@H](C)CO)C(=O)c2cc(NS(=O)(=O)c3ccc(F)cc3)ccc2O[C@@H](C)CCCCO[C@@H]1CN(C)C(=O)Nc1ccc(C(F)(F)F)cc1` here?
Its cytotoxicity call is “active”.

How did the cytotoxicity call turn out when `CC(=O)N(C)C1(c2ccccc2)CCN(CCC[C@]2(c3ccc(Cl)c(Cl)c3)CCCN(C(=O)c3ccccc3)C2)CC1` was run?
Its cytotoxicity call is “active”.

Which cytotoxicity call does the source give for `C[C@H]1CN([C@@H](C)CO)C(=O)Cc2cc(NC(=O)Cn3cnnn3)ccc2O[C@H]1CN(C)S(=O)(=O)c1cccs1` here?
Its cytotoxicity call is “inactive”.

How did the cytotoxicity call turn out when `C[C@@H]1CCCCO[C@@H](CN(C)CC2CC2)[C@@H](C)CN([C@H](C)CO)C(=O)c2cc(NC(=O)Nc3ccccc3)ccc2O1` was run?
Its cytotoxicity call is “inactive”.

Which cytotoxicity call does the source give for `C[C@H](CO)N1C[C@H](C)[C@H](CN(C)S(=O)(=O)c2ccccc2)OCCCC[C@H](C)Oc2ccc(NC(=O)Nc3ccc(F)cc3)cc2C1=O` here?
Its cytotoxicity call is “inactive”.

Which cytotoxicity call does the source give for `Cc1noc(C)c1NC(=O)Nc1ccc2c(c1)C(=O)N([C@H](C)CO)C[C@H](C)[C@H](CN(C)Cc1ccc(C(=O)O)cc1)OCCCC[C@@H](C)O2` here?
Its cytotoxicity call is “inactive”.

Which cytotoxicity call does the source give for `NCCc1ccc(O)c(O)c1` here?
The cytotoxicity call was “inactive”.

Which cytotoxicity call does the source give for `COc1cccc(S(=O)(=O)Nc2ccc3c(c2)[C@@H]2C[C@@H](CC(=O)NCC(F)(F)F)O[C@@H](CO)[C@@H]2O3)c1` here?
The cytotoxicity call was “inactive”.

Which cytotoxicity call does the source give for `CC(C)NC(=O)N(C)C[C@@H]1Oc2cc(C#Cc3ccccn3)ccc2S(=O)(=O)N([C@@H](C)CO)C[C@H]1C` here?
The cytotoxicity call was “inactive”.

`C[C@H]1CCCCO[C@@H](CN(C)Cc2ccc3c(c2)OCO3)[C@@H](C)CN([C@@H](C)CO)C(=O)c2cc(NC(=O)Nc3ccc(F)cc3)ccc2O1` was tested. Which cytotoxicity call did it give?
The cytotoxicity call was “inactive”.

For `C[C@@H]1CCCCO[C@H](CN(C)S(=O)(=O)c2ccc(Cl)cc2)[C@H](C)CN([C@@H](C)CO)C(=O)c2cc(NC(=O)Nc3ccc(F)cc3)ccc2O1`, which cytotoxicity call is on record?
Its cytotoxicity call is “inactive”.

Which cytotoxicity call does the source give for `COc1ccccc1CNC(=O)C[C@@H]1C[C@@H]2c3cc(NC(=O)Cc4ccncc4)ccc3O[C@@H]2[C@@H](CO)O1` here?
Its cytotoxicity call is “inactive”.

Which cytotoxicity call does the source give for `CC(C)(C)NC(=O)C1CN(Cc2cccnc2)CCN1CC(O)CC(Cc1ccccc1)C(=O)NC1c2ccccc2CC1O` (centres undefined) here?
The cytotoxicity call was “active”.

How did the cytotoxicity call turn out when `C[C@H]1CN([C@@H](C)CO)C(=O)Cc2cc(NC(=O)Nc3ccc(C(F)(F)F)cc3)ccc2O[C@H]1CN(C)Cc1ccncc1` was run?
The cytotoxicity call was “active”.

For `C[C@@H]1CN([C@H](C)CO)C(=O)c2cccc(NC(=O)c3nc4ccccc4s3)c2O[C@@H]1CN(C)CC1CCCCC1`, which cytotoxicity call is on record?
The cytotoxicity call was “inactive”.

With `COC(=O)[C@H]1C[C@@]2(C(=O)O)C[C@](C(=O)O)(C[C@@H](C(=O)OC)C2=O)C1=O` as the molecule, how does the cytotoxicity call read?
Its cytotoxicity call is “inactive”.

Which cytotoxicity call does the source give for `C[C@@H]1CCCCO[C@@H](CN(C)S(=O)(=O)c2ccc(Cl)cc2)[C@H](C)CN([C@H](C)CO)C(=O)c2cc(NC(=O)Nc3ccc(C(F)(F)F)cc3)ccc2O1` here?
The cytotoxicity call was “inactive”.

Which cytotoxicity call does the source give for `CO[C@H]1CCN(C(=O)CN(C)C)[C@@H]2CCO[C@@H]12` here?
The cytotoxicity call was “inactive”.

How did the cytotoxicity call turn out when `C[C@@H]1CN([C@@H](C)CO)C(=O)CCCn2nncc2CO[C@H]1CN(C)C(=O)C1CC1` was run?
The cytotoxicity call was “inactive”.

Which cytotoxicity call does the source give for `C[C@H]1CN([C@@H](C)CO)C(=O)c2c(c3ccccc3n2C)-c2ccccc2CO[C@@H]1CN(C)Cc1ccc(-c2ccccc2)cc1` here?
The cytotoxicity call was “inactive”.

Which cytotoxicity call does the source give for `CC(=O)Oc1ccc(-c2cc(=O)c3c(OC(C)=O)cc(OC(C)=O)cc3o2)cc1` here?
The cytotoxicity call was “inactive”.

How did the cytotoxicity call turn out when `COCC(=O)N(C)C[C@@H]1Oc2cc(C#C[C@H](C)O)ccc2S(=O)(=O)N([C@@H](C)CO)C[C@@H]1C` was run?
The cytotoxicity call was “inactive”.

Which cytotoxicity call does the source give for `C[C@@H]1CCCCO[C@H](CN(C)C(=O)Nc2ccc(C(F)(F)F)cc2)[C@@H](C)CN([C@@H](C)CO)C(=O)c2cc(NS(=O)(=O)c3ccc(Cl)cc3)ccc2O1` here?
The cytotoxicity call was “inactive”.

`C[C@@H]1CCCCO[C@@H](CN(C)C(=O)Cc2ccccc2)[C@@H](C)CN([C@@H](C)CO)C(=O)c2cc(NC(=O)Nc3ccc4c(c3)OCO4)ccc2O1` was tested. Which cytotoxicity call did it give?
The cytotoxicity call was “inactive”.

How did the cytotoxicity call turn out when `Cc1noc(C)c1NC(=O)N(C)C[C@@H]1OCCCC[C@H](C)Oc2ccc(NC(=O)Nc3ccc(C(F)(F)F)cc3)cc2C(=O)N([C@@H](C)CO)C[C@@H]1C` was run?
The cytotoxicity call was “active”.

`C[C@@H]1CN([C@@H](C)CO)C(=O)c2cc(NS(=O)(=O)c3ccc(Cl)cc3)ccc2O[C@H]1CN(C)Cc1ccc(Oc2ccccc2)cc1` was tested. Which cytotoxicity call did it give?
Its cytotoxicity call is “inactive”.

`COc1ccc(S(=O)(=O)Nc2ccc3c(c2)CC(=O)N([C@H](C)CO)C[C@@H](C)[C@H](CN(C)Cc2ccc(C(=O)O)cc2)O3)cc1` was tested. Which cytotoxicity call did it give?
Its cytotoxicity call is “inactive”.

How did the cytotoxicity call turn out when `C[C@@H]1CCCCO[C@H](CN(C)S(=O)(=O)c2ccccc2)[C@H](C)CN([C@H](C)CO)C(=O)c2cc(NS(=O)(=O)c3ccc(Cl)cc3)ccc2O1` was run?
The cytotoxicity call was “inactive”.

With `C[C@H]1CCCCO[C@H](CN(C)C(=O)Nc2ccc(C(F)(F)F)cc2)[C@@H](C)CN([C@@H](C)CO)C(=O)c2cc(NC(=O)NC3CCCCC3)ccc2O1` as the molecule, how does the cytotoxicity call read?
The cytotoxicity call was “inactive”.

With `C[C@@H]1CCCCO[C@@H](CN(C)Cc2ccc(C(F)(F)F)cc2)[C@H](C)CN([C@@H](C)CO)C(=O)c2cc(NS(=O)(=O)c3cccs3)ccc2O1` as the molecule, how does the cytotoxicity call read?
Its cytotoxicity call is “inactive”.

Which cytotoxicity call does the source give for `C[C@@H]1CCCCO[C@@H](CN(C)S(C)(=O)=O)[C@@H](C)CN([C@H](C)CO)C(=O)c2cc(NS(=O)(=O)c3cccs3)ccc2O1` here?
The cytotoxicity call was “inactive”.

`C[C@@H]1CN([C@@H](C)CO)C(=O)c2cc(NS(=O)(=O)c3ccc(Cl)cc3)ccc2O[C@@H](C)CCCCO[C@H]1CN(C)Cc1ccc(C(F)(F)F)cc1` was tested. Which cytotoxicity call did it give?
The cytotoxicity call was “active”.

Which cytotoxicity call does the source give for `COc1ccc([Si](C)(C)[C@@H]2[C@@H](CC(=O)N3CCC[C@H]3CO)O[C@]3(C(=O)N(Cc4ccc(N5C(=O)c6cccc7cccc5c67)cc4)c4ccccc43)[C@H]2C)cc1` here?
Its cytotoxicity call is “inactive”.

Which cytotoxicity call does the source give for `FC(F)(F)Oc1ccccc1` here?
Its cytotoxicity call is “inactive”.

How did the cytotoxicity call turn out when `C[C@H](CO)N1C[C@H](C)[C@H](CN(C)S(=O)(=O)c2cn(C)cn2)OCCCC[C@H](C)Oc2ccc(NS(=O)(=O)c3ccccc3)cc2C1=O` was run?
The cytotoxicity call was “inactive”.

Which cytotoxicity call does the source give for `CCC(=O)N[C@H]1CC[C@@H](CC(=O)OC)O[C@H]1CO` here?
Its cytotoxicity call is “inactive”.

Which cytotoxicity call does the source give for `C[C@H]1CCCCO[C@H](CN(C)C(=O)Nc2ccc(F)cc2)[C@@H](C)CN([C@@H](C)CO)C(=O)c2cc(NC(=O)Nc3ccc4c(c3)OCO4)ccc2O1` here?
The cytotoxicity call was “inactive”.

`C[C@H]1CN([C@@H](C)CO)C(=O)c2cccc(NC(=O)c3ccc(-c4nccs4)cc3)c2O[C@@H]1CN(C)Cc1ccc(C(=O)Nc2ccccc2N)cc1` was tested. Which cytotoxicity call did it give?
The cytotoxicity call was “inactive”.
